HSF-1 act – HSF-1 activators, primary screen, NIH3T3-HGL cells, MG132 stress, luminescence, single point; NIH3T3-HGL HSF-1 luciferase reporter, 8 h; 100% = twice DMSO control signal; activation, % at 9 µM; hit rate 1.7% among 300,000;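 active = mean replicate activation of at least 50% with a set share of replicates each reaching 50%; inconclusive = only one of those two conditions met; inactive = mean below 50% and too few replicates reaching it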;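 note: 0% = median of the neutral control wells and 100% = twice that signal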
HSP90 refold inh – HSP90 inhibitors, primary screen, cell lysate, luminescence; AID 1789, 2009; Heat shock protein HSP 90 (rabbit reticulocyte lysate; luciferase refolding); inhibition, % at 5.6 µM; Rabbit reticulocyte lysate, luciferase refolding luminescence, 3 h; hit rate 0.91% among 290,000;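 active = inhibition above the screen-wide mean plus 3 SD, computed separately per campaign, cut at about 16% in these data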;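 note: 0% = DMSO wells and 100% = 60 µM geldanamycin wells; inhibitors lower the luminescence because luciferase stays unfolded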
TWEAK Fn14 block – inhibitors of TWEAK-Fn14 signaling, primary screen, luciferase reporter cells, uHTS; TWEAK-stimulated Fn14 reporter cells, luciferase luminescence, 8 h; inhibition, % at 10 µM; hit rate 2% among 360,000; in the data active = inhibition above about 50%
LMP1 NFkB inh – EBV LMP1-driven NF-kappaB luciferase reporter inhibitors, primary screen, cell-based, luminescence, single point. LMP1-induced NF-kappaB luciferase reporter cells. inhibition, % at 12.5 µM. hit rate 0.69% among 350,000. AID 504558, 2011; in the data active = inhibition above about 41%; inconclusive = no clear call, values can overlap the other calls;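 note: 0% = neutral control wells and 100% = reference inhibitor control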
HSF1 inhib – HSF1 inhibitors in luciferase reporter cells, primary screen, cell-based, NIH3T3, luminescence; NIH3T3-HGL HSE-luciferase, MG132-induced, luminescence 8 h; hits give low values; activity change, negative = inhibition, % at 7.5 µM (by protocol); hit rate 0.77% among 300,000; AID 2098, 2009;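 active = more than half of replicate wells show activity change below -50%, luminescence cut by over half; inconclusive = some wells, but at most half, below -50%; inactive = no replicate well below -50%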;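 note: luciferase reports HSF-1 transcriptional activity via heat shock element; 0% = median of DMSO wells and -100% = zero luminescence signal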
TROY NFkB inh – inhibitors of TROY-driven NF-kB signaling, primary screen, Q293 LMP1-TROYcd cells, NF-kB luciferase, uHTS; Q293 LMP1-TROYcd NF-kB luciferase reporter, 4 h; inhibition, % at 10 µM; hit rate 0.98% among 360,000; AID 1347056, 2019;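 active = compounds whose plate-normalised and pattern-corrected inhibition of the luciferase reporter signal at the single screening dose is 50% or more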
The depositor's hits bear a star; ? = inconclusive; / = not tested or not shown; ! = not confirmed by another sample. Most compounds without a hit are left out; they make up all but 4.7% or so of the library.

SMILES	HSF-1 act	HSP90 refold inh	TWEAK Fn14 block	LMP1 NFkB inh	HSF1 inhib	TROY NFkB inh
O=C1C=C(NCCc2cc(Br)c(O)c(Br)c2)C(=O)c2ncccc21	?	/	94*	18	?	38
Nc1nc(-c2ccccc2)nc2sc3c(c12)CCCC3	85*	-3	25	-49	39	-42
Cc1cc(C)c(O)c(-c2cc(C(=O)Nc3cccnc3)[nH]n2)c1	2	1	17	-15	1	7
Cc1ccc(C)c(NC(=S)NC(NC(=O)/C=C/c2ccccc2)C(Cl)(Cl)Cl)c1 (stereo not given)	-9	-2	55*	13	-11	30
Cn1c(-c2cc3ccc(OC(=O)C(C)(C)C)cc3oc2=O)nc2ccccc21	58*	-3	-29	-12	14	-46
CC(C)=CCc1c(O)cc2c(c1O)C(=O)CC(c1ccccc1)O2 (stereo not given)	-20	/	47	6	-13	10
Cc1sc(NC(=O)CN2CCOCC2)nc1-c1ccc2c(c1)CCN2S(=O)(=O)c1ccccc1	18	3	16	16	2	6
CCNC(=O)NC(=O)CSc1nnc(-c2c[nH]c3ccccc23)o1	-10	-3	-6	-5	2	2
CN1CC(O)(C(O)C(O)C(O)CO)SC1=S (stereo not given)	/	/	11	-7	/	-16
O=C(N/N=C/c1ccc([N+](=O)[O-])s1)c1ccncc1	61*	0	12	4	50	16
CCOc1cc(/C=C2\COc3ccccc3C2=O)cc(Br)c1OCC(=O)N(C)C	50	16	70*	11	18	79*
CC(C)CNc1ncnc2c1ncn2[C@H]1CN(Cc2ccc3c(c2)OCO3)C[C@@H](CO)O1	/	/	23	/	/	15
Cc1ccc(-c2nnc(SCc3ccccc3F)o2)cc1	58*	2	31	-24	26	-28
CCCc1c(C(=O)N/N=C/c2ccoc2)nnn1-c1nonc1N	/	/	-1	7	/	-5
Cc1cccc(C)c1-n1nnnc1C(c1ccccc1OC(F)(F)F)N1CCN(C/C=C/c2ccccc2)CC1 (stereo not given)	/	/	-15	/	/	17
CC1(C(=O)NS(=O)(=O)c2cccc(Cl)c2)CCN1C(=O)c1cccc2ccccc12 (stereo not given)	/	/	3	/	/	0
O=C(NC1CCCCC1)C(c1ccco1)N(C(=O)c1csnn1)c1ccc(Cl)cc1 (stereo not given)	-90	0	18	3	-89*	-2
Cc1cc(O)c(-c2cc(C(=O)Nc3cccnc3)[nH]n2)cc1C	64*	-1	-3	-30	33	-38
Cc1ccc(S(=O)(=O)Nc2ccc(NC(=O)c3cccs3)cc2)cc1	-7	0	-42	-6	-8	2
Cn1c(N=Nc2ccc(N3CCOCC3)cc2)[n+](C)c2ccccc21	-34	-3	45	-8	-20	70*
C[C@H](NC(=O)[C@@H]1CCCN1C(=O)[C@@H]1CCCN1C(=O)OC(C)(C)C)c1ccccc1	/	/	2	/	/	-3
COc1cc(OC)cc(C(=O)O/N=C(\N)c2ccccn2)c1	55*	2	-12	/	30	-69
COc1ccccc1OCC(=O)Nc1ccc(S(=O)(=O)N2CCCC2)cc1	-70	2	3	-4	-62*	-3
Cc1ccc(S(=O)(=O)N(C)C)cc1NC(=S)N(C)C1CCN(C)CC1	55*	2	0	1	6	-4
COc1ccc(N(C)S(=O)(=O)c2ccc(C)cc2)c([N+](=O)[O-])c1	1	1	-23	-4	3	2
SMILES	HSF-1 act	HSP90 refold inh	TWEAK Fn14 block	LMP1 NFkB inh	HSF1 inhib	TROY NFkB inh
C[C@@H]1CCCCO[C@H](CN(C)C(=O)c2ccccc2)[C@@H](C)CN([C@H](C)CO)C(=O)c2cc(NC(=O)c3ccncc3)ccc2O1	/	/	0	-2	/	-8
CC1(C)CC(NC(=O)c2ccc(Cl)cc2)CC(C)(C)N1	2	0	74*	-7	-3	6
O=C(c1ccccc1)N1CCN(c2ccc(Cl)cc2)CC1	-2	1	-3	0	-1	-8
COc1ccc(NC(=S)NNc2ccc(S(=O)(=O)Nc3ccccc3C(=O)O)cc2[N+](=O)[O-])cc1	-2	20*	9	10	-5	28
Cc1cc(Cl)ccc1OCC(=O)N1CCCN(C(=O)COc2ccc(Cl)cc2C)CC1	/	-3	30	0	/	47
Cc1ccc(NC(=O)Nc2ccccc2)nc1	54*	/	8	-4	33	-58
COc1ccccc1Cc1c(-c2ccco2)nc2cc(C)c(Br)c(C)n12	/	/	21	/	/	-4
O=C(CSc1nnc(CNC(=O)c2cccs2)o1)NCc1ccc(F)cc1	-64	3	4	-2	-55*	-14
Cc1ccc(C(=O)Nc2cccc(C(=O)O)c2)cc1S(=O)(=O)N1CCCCC1	/	2	-15	44*	/	-18
Cc1sc2ncn(CC(=O)N3CCC(C(N)=O)CC3)c(=O)c2c1S(=O)(=O)N1CCOCC1	6	-3	4	46*	-2	-18
C[C@@H]1CN([C@@H](C)CO)C(=O)CCCn2cc(nn2)CO[C@H]1CN(C)C(=O)c1ccc2ccn(C)c2c1	/	/	22	9	/	13
O=C(CCN1C(=O)/C(=C/c2ccccc2Cl)SC1=S)N1CCCC1	14	0	37	5	-3	-27
Clc1ccc(-c2csc(NNC3=NCCCCC3)n2)cc1	-8	1	-7	-4	-3	-21
c1ccc(-c2cc3nc(NCC4CC4)nc(NCC4CCCCC4)c3s2)cc1	/	/	56*	/	/	15
COc1ccc(C(=O)NCCCNC(=O)c2cc3ccccc3[nH]2)cc1OC	1	5	-3	75*	9	16
CCOC(=O)Cc1csc(NC(=O)c2sc3nc4cc(C)ccc4cc3c2N)n1	-1	5	10	0	4	-34
COc1ccc(-c2nc3ccc(Cl)cn3c2Cc2cccc(F)c2)cc1OC	/	/	-17	/	/	-2
O=S(=O)(c1ccc2c(c1)OCCO2)N1CCC(c2nc3ccccc3s2)CC1	3	6	53*	9	0	43
CCCNC(=O)c1ccc(COc2ccc(CCC)cc2OC)o1	-66	-5	1	-10	-56*	-7

Bioassay records deposited in PubChem by several laboratories.
